# In the supplement of paper PMC10849652:
# The full data set covers some 8,800 targets. This sample favours those with a hit. About 0.5% of all pairs of compound and target were hits. Unmarked numbers belong to inactive results.
# Legend:
# Test in all cases: log2 fold change, soluble protein after heating vs DMSO (PISA); higher = thermal stabilisation; K562 lysate, 10 uM; active = over 0.2 and 3.5 SD of the protein, either way, in both replicates (recomputed)
# [1] = compound: C=CC(=O)N1CCC[C@@H](n2nc(-c3ccc(Oc4ccccc4)cc3)c3c(N)ncnc32)C1 [ibrutinib]
# Outline: (§1)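 Quantification was by TMTpro 16plex LC-MS/MS with equalised channel sums, applied to the supernatant after 21,000xg for 90 min. Samples were crude K562 extract at 1 mg/mL protein in PBS pH 7.4 with 1 mM MgCl2, treated with 10 μM compound for 30 min, heated for 3 min across 48°C-58°C, pooled and brought to 0.5% NP-40 at 4°C. Values are log-two fold changes in thermal stability relative to solvent controls, from duplicates.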
# [2] = compound: CC(=O)c1cnc2ccc(-c3cc(Cl)c(O)c(Cl)c3)nc2c1N[C@H]1CC[C@H](CN(C)C)CC1
# Outline: as §1
# [3] = compound: CC(C)(C)Cn1c(N)nc2ccc(-c3[nH]c(C(C)(C)C)nc3-c3ccc(F)cc3)nc21 [ralimetinib]
# Outline: as §1
# [4] = compound: CC(C)(O)CC(=O)NCCn1ccc2ncnc(Nc3ccc(Oc4cccc(C(F)(F)F)c4)c(Cl)c3)c21
# Outline: as §1
# [5] = compound: CC(C)C1=C2N=C(C=C(N2N=C1)NCC3=CC=CC=C3)NCCCCCCN
# Outline: as §1
# [6] = compound: CC1=C(C(CC(=O)N1)C2=CC=C(C=C2)C(F)(F)F)C(=O)NC3=C(C=C4C(=C3)C=NN4)F
# Outline: as §1
# [7] = compound: CC1=C(C2=C(C=C1)C(=O)C3=CC=CC=C3N2CCCN)C
# Outline: as §1
# [8] = compound: CC1=C(C=C(C=C1)NC(=O)C2=CC(=CC=C2)C(C)(C)C#N)NC3=CC4=C(C=C3)N=CN(C4=O)C
# Outline: as §1
# [9] = compound: CC1=C(C=C(C=C1)NC(=O)C2=CC(=CC=C2)N(C)C)NC(=O)C3=CC=C(C=C3)O
# Outline: as §1
# [10] = compound: CC1=CC=C(C=C1)SC2=C3C=C(SC3=CN=C2)C(=O)N
# Outline: as §1
# [11] = compound: CCCS(=O)(=O)Nc1ccc(F)c(C(=O)c2c[nH]c3ncc(-c4ccc(Cl)cc4)cc23)c1F [vemurafenib]
# Outline: as §1
# [12] = compound: CCCS(=O)(=O)Nc1ccc(F)c(C(=O)c2c[nH]c3ncc(Cl)cc23)c1F
# Outline: as §1
# [13] = compound: CCN(CCCOc1ccc2c(Nc3cc(CC(=O)Nc4cccc(F)c4)[nH]n3)ncnc2c1)CCOP(=O)(O)O [barasertib]
# Outline: as §1
# [14] = compound: CC[C@@H]1C(=O)N(C)c2cnc(Nc3ccc(C(=O)NC4CCN(C)CC4)cc3OC)nc2N1C1CCCC1
# Outline: as §1
# [15] = compound: CC[C@@H]1C(=O)N(C)c2cnc(Nc3ccc(C(=O)N[C@H]4CC[C@H](N5CCN(CC6CC6)CC5)CC4)cc3OC)nc2N1C(C)C [volasertib]
# Outline: as §1
# [16] = compound: CCn1c(C(=O)N(C2CC2)C2CC2)cc2c3c(ncn3C)c(Nc3cc(C)n(C)n3)nc21
# Outline: as §1
# [17] = compound: CCn1cc(-c2ccnc3[nH]c(-c4cccc(CN(C)C)c4)cc23)c(-c2ccc(NC(=O)N(C)C)cc2)n1
# Outline: as §1
# [18] = compound: CN1CCC(CNc2ccc3ncc(-c4cccc(OC(F)(F)F)c4)n3n2)CC1
# Outline: as §1
# [19] = compound: CN1CCN(CCOc2cc(OC3CCOCC3)c3c(Nc4c(Cl)ccc5c4OCO5)ncnc3c2)CC1 [saracatinib]
# Outline: as §1
# [20] = compound: CN1CCN(c2nc(C3=C(c4c[nH]c5ccccc45)C(=O)NC3=O)c3ccccc3n2)CC1 [sotrastaurin]
# Outline: as §1
# UniProt Q16836, sequence (Q16836 whole entry, looked up): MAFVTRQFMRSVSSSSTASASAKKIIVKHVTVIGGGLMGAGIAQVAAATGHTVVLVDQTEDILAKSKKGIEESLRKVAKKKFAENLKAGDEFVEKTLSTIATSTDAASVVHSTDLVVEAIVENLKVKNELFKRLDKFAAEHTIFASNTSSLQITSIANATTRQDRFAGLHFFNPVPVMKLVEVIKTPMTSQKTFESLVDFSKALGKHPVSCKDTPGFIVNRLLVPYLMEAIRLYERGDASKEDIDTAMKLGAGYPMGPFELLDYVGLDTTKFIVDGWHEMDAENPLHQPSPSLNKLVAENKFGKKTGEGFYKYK
# UniProt P13598, sequence (P13598 whole entry, looked up): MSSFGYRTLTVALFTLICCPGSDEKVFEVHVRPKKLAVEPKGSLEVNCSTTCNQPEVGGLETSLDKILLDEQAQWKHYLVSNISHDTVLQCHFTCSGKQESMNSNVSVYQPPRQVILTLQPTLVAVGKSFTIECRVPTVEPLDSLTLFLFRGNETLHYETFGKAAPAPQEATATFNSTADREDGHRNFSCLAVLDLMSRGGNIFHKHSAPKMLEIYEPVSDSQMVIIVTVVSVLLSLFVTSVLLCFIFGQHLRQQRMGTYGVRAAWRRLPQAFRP
# UniProt Q14527, sequence (Q14527 whole entry, looked up): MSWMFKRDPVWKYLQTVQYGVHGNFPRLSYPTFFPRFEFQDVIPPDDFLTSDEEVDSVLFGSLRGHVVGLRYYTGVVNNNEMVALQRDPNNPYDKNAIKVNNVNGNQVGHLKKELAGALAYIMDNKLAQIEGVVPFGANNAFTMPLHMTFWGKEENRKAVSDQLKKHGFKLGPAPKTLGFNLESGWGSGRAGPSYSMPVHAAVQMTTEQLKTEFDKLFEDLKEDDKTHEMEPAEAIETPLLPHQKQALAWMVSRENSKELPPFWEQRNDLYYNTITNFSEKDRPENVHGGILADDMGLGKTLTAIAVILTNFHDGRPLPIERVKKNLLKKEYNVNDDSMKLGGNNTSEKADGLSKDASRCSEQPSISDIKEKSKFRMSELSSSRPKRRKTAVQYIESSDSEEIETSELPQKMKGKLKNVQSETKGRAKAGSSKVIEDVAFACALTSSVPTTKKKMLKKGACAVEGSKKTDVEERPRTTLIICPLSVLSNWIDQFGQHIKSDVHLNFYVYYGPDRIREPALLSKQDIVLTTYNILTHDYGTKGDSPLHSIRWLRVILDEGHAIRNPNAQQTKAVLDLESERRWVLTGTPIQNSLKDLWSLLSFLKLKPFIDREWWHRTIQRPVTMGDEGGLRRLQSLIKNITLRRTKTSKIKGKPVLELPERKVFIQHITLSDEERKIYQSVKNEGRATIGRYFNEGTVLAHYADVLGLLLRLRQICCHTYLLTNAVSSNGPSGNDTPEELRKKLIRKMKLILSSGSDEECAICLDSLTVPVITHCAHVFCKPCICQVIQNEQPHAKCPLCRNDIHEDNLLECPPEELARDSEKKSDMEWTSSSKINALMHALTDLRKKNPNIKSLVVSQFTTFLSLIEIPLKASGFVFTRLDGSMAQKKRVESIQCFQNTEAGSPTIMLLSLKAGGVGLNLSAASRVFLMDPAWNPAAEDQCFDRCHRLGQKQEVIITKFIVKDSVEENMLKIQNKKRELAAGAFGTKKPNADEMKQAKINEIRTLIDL
# UniProt Q9NPR9, sequence (Q9NPR9 whole entry, looked up): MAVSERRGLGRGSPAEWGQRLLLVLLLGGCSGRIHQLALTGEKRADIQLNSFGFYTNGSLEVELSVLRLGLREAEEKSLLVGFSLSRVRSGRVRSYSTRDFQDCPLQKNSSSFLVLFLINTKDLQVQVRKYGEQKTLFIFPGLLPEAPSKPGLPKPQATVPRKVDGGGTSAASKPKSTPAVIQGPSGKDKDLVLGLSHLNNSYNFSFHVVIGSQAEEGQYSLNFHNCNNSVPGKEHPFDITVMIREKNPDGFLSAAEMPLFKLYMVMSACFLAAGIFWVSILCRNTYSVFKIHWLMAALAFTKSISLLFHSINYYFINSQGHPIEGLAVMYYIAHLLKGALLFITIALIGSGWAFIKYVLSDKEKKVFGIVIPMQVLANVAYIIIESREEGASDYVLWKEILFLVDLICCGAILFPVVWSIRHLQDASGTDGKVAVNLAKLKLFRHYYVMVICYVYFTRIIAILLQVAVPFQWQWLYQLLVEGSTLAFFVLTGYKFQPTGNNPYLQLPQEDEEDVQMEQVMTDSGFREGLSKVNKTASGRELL
# UniProt Q9BX10, sequence (Q9BX10 whole entry, looked up): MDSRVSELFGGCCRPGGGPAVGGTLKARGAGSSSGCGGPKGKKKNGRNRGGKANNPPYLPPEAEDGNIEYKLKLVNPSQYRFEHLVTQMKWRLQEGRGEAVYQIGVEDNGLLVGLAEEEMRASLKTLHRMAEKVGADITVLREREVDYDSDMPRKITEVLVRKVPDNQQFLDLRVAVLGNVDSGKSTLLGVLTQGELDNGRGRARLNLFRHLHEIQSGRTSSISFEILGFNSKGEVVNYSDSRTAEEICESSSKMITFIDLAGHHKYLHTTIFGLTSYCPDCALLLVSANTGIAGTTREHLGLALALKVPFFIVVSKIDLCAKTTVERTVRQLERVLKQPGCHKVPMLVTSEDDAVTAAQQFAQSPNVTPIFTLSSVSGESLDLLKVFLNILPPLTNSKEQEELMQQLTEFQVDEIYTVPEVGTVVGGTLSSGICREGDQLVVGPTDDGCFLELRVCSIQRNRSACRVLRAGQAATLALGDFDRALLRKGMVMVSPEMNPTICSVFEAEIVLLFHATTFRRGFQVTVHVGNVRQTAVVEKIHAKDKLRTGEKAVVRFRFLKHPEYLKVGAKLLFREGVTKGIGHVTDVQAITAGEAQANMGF
# UniProt P55084, sequence (P55084 whole entry, looked up): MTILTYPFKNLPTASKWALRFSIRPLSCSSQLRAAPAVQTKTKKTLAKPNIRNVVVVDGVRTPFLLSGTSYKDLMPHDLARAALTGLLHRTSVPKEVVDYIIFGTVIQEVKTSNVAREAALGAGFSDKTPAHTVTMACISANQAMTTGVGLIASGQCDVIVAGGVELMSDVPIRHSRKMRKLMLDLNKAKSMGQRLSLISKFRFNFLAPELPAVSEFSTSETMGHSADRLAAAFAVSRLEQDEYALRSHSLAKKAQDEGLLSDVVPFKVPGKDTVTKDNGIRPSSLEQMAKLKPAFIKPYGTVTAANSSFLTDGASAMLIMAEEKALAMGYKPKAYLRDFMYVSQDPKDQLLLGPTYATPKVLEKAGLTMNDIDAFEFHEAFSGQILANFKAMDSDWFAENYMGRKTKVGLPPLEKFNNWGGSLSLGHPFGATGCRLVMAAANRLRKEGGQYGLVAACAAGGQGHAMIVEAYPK
# UniProt Q8IYU2, sequence (Q8IYU2 whole entry, looked up): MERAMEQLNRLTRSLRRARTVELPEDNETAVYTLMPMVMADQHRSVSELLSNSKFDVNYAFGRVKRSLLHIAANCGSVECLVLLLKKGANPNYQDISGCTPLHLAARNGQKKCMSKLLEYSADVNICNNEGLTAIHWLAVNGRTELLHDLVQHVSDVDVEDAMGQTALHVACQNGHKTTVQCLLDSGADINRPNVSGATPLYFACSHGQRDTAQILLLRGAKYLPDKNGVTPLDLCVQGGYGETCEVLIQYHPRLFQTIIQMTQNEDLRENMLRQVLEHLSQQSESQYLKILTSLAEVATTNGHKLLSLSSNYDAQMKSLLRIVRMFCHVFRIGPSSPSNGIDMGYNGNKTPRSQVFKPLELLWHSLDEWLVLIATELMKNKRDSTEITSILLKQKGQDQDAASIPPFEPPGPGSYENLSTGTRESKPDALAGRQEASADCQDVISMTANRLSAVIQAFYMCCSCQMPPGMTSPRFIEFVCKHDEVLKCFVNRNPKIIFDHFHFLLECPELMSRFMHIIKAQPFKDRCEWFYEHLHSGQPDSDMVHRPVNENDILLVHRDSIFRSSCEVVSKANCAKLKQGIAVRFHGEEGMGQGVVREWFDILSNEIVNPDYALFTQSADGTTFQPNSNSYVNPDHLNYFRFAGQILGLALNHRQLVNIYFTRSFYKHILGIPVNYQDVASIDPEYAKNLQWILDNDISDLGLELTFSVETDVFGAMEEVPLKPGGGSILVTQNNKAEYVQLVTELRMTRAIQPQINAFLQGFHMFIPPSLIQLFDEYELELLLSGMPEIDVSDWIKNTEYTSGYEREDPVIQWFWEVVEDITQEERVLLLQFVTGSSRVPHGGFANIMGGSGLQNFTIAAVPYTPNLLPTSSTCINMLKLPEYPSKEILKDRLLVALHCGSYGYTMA
# UniProt P49915, sequence (P49915 whole entry, looked up): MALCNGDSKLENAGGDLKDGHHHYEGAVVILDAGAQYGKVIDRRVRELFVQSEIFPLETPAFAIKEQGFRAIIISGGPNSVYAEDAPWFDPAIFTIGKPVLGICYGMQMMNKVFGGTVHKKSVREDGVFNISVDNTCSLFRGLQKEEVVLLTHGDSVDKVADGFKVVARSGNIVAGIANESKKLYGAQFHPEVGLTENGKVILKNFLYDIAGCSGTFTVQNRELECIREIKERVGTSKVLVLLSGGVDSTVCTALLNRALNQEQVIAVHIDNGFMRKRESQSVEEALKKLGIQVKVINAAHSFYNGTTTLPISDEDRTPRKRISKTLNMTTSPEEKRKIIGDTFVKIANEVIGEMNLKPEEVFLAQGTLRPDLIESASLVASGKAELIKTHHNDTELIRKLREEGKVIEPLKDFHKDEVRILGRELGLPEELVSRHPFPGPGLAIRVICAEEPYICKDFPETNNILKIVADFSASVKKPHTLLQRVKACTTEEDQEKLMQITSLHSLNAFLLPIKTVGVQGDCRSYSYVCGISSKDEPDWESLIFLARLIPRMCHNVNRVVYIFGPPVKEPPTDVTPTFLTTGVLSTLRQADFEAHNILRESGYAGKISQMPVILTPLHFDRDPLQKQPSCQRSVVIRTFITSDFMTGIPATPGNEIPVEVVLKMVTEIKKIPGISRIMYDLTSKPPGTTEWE
# UniProt Q01628, sequence (Q01628 whole entry, looked up): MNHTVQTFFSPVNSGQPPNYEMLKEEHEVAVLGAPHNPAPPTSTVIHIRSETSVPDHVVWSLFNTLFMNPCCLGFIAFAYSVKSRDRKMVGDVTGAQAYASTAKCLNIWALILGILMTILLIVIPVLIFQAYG
Target,log2 fold change [1],log2 fold change [2],log2 fold change [3],log2 fold change [4],log2 fold change [5],log2 fold change [6],log2 fold change [7],log2 fold change [8],log2 fold change [9],log2 fold change [10],log2 fold change [11],log2 fold change [12],log2 fold change [13],log2 fold change [14],log2 fold change [15],log2 fold change [16],log2 fold change [17],log2 fold change [18],log2 fold change [19],log2 fold change [20]
HADH isoform 2 (UniProt Q16836),-0.004,0.02,-0.023,-0.011,-0.036,0.013,-0.045,-0.039,0.028,0.004,-0.032,-0.022,-0.049,0.002,0.004,0.009,0.066,-0.054,-0.096,0.004
HACE1 (UniProt Q8IYU2),-0.034,-0.062,0,-0.056,0.041,-0.042,-0.042,-0.07,0.08,0.01,0.066,0.07,0.081,0.069,-0.058,0.039,-0.657 (active),0.252,0.025,-0.154
HADHB (UniProt P55084),0.086,-0.05,0.002,0.104,-0.024,-0.046,0.028,0.062,-0.03,0.077,-0.019,-0.004,-0.124,0.047,0.099,-0.005,-0.001,0.074,0.012,-0.069
GTPBP2 (UniProt Q9BX10),0.008,-0.123,0.042,-0.035,0,0.004,-0.018,0,0.047,-0.032,0.005,0.005,0.034,-0.03,-0.104,0.043,0.124,-0.074,0.047,0.043
ICAM2 (UniProt P13598),0.058,0.043,0.001,-0.019,-0.016,0.005,0.012,0.023,-0.028,-0.028,-0.036,0.016,0.018,0.03,0.015,-0.017,0.426 (active),-0.031,0.004,-0.035
GPR108 (UniProt Q9NPR9),-0.017,-0.063,0.001,-0.024,-0.08,0.039,0.049,0.027,-0.062,-0.004,0.001,-0.059,-0.03,0.01,0.03,0.031,0.057,0.01,0.092,0.019
GMPS (UniProt P49915),-0.034,0.003,0.009,0.013,0.006,-0.032,0.025,-0.024,0.015,0.02,-0.006,-0.011,-0.008,-0.05,-0.046,-0.011,0.128,-0.047,0.014,-0.005
INTS8 (UniProt Q75QN2),0.024,0.028,0.058,-0.028,0.009,-0.021,-0.179,0.023,-0.033,0.031,0.016,0.02,-0.131,-0.024,-0.061,0.041,-0.075,0.037,0.09,0.084
INPP4A (UniProt Q96PE3),-0.166,0.001,0.061,-0.013,-0.034,0.02,-0.086,0.022,-0.053,-0.025,-0.03,0.011,0.382 (active),-0.017,-0.034,0.031,0.021,0.015,-0.025,-0.008
ISY1 isoform 1 (UniProt Q9ULR0),0.019,0.028,0.007,-0.029,-0.056,-0.019,-0.157,-0.006,-0.02,-0.04,-0.186,0.034,0.018,0.066,-0.025,-0.012,-0.101,0.02,0.026,0.032
HLTF (UniProt Q14527),0.016,0.054,0.024,-0.017,-0.023,0.046,0.048,-0.022,0.003,-0.018,-0.008,-0.044,0.077,-0.002,-0.043,0.028,-0.024,0.073,0.004,0.017
HMGN4 (UniProt O00479),-0.067,0.051,-0.249,0,-0.097,-0.011,0.016,-0.014,-0.077,0.022,-0.015,0.016,-0.003,0.453,0.003,0.022,1.29 (active),-0.595,-0.173,-0.099
IFITM3 (UniProt Q01628),-0.07,-0.042,0.179,0.078,0.003,-0.173,-0.117,-0.133,-0.026,0.129,-0.046,0.079,0.342,-0.06,-0.025,0.026,-0.11,0.112,-0.041,0.052
GNL3 (UniProt Q9BVP2),0.023,-0.063,-0.026,-0.021,0.05,-0.005,-0.073,0.009,-0.007,-0.057,0.051,0.041,0.032,-0.078,0.004,-0.07,0.129,-0.066,0.004,0.013
HDAC1 (UniProt Q13547),-0.026,-0.001,0.031,0.01,-0.001,0.001,-0.008,-0.022,0.008,0.011,0.01,0.022,-0.001,-0.004,-0.019,0.03,-0.036,-0.001,0.014,-0.011
GTF3C5 isoform 3 (UniProt Q9Y5Q8),0.029,0.034,0.009,0.005,-0.016,0.025,-0.007,0.015,0.003,0.008,0.024,0.009,-0.011,0.006,-0.018,0.051,-0.025,0.017,0.031,-0.033
